JMJD2A Tudor – JMJD2A Tudor domain (human) inhibition | AlphaScreen JMJD2A-Tudor / H3K4me3 peptide binding | Potency, µM (top dose mostly 114 µM), without a hit: at the top dose activity change, negative = inhibition, actives largely listed as inhibitors | O75164 | 390,000 compounds, 4.4% hits; also: % is scaled to controls: 0 for no effect and ±100 for the full control effect; nearly all actives have a fitted effect of over 50% in size
L3MBTL1 block – blocks human L3MBTL1 | Q9Y468 | AlphaScreen L3MBTL1–H3K9me1 peptide binding | Potency, µM (doses to about 57.1 µM), without a hit: at the highest dose activity, negative = inhibition, hits mostly inhibitors | 230,000 compounds, 0.66% hits | AID 485360; also: % is scaled to controls: 0 for no effect and ±100 for the full control effect; nearly all actives have a fitted effect of over 60% in size
Target sequence (Q9Y468 whole entry, looked up): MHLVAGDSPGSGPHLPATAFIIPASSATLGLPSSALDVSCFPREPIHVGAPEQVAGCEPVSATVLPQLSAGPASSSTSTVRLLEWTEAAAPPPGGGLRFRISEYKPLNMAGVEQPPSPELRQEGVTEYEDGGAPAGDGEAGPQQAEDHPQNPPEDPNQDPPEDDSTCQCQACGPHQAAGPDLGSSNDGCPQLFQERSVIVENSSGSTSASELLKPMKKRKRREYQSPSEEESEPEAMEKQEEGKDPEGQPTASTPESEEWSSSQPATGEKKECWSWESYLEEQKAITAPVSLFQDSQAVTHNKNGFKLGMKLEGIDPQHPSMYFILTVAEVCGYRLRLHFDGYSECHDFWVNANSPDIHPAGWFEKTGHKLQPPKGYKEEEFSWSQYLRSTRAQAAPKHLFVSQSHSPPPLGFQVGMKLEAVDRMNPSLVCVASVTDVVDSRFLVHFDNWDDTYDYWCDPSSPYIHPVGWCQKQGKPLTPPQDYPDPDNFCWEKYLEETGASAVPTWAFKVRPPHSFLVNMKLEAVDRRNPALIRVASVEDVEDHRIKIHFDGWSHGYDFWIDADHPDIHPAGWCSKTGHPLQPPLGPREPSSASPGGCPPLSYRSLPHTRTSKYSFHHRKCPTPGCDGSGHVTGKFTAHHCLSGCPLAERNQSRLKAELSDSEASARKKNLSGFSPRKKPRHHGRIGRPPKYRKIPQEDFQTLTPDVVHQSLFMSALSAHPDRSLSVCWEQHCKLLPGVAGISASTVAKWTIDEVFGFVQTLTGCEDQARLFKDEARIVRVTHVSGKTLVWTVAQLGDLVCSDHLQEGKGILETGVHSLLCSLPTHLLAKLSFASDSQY
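L3MBTL1 50 nM + b-AHA-H3(1-15)K9me1 75 nM, 30 min RT; compound added, 30 min RT; streptavidin donor/Ni-chelate acceptor beads 10 ug/mL each final, 30 min RT dark; AlphaScreen read.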
BAZ2B block – inhibitors of human BAZ2B bromodomain. AlphaScreen BAZ2B-H3K14Ac peptide displacement. 360,000 compounds, 4.4% hits. Q9UIF8. Potency, µM (titrated, usually from 114 µM), for the others: at the highest dose activity change, negative = inhibition, hits mostly inhibitors; also: % is scaled to controls: 0 for no effect and ±100 for the full control effect; nearly all actives have a fitted effect of over 60% in size
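In this displacement format the biotinylated H3(5-23) peptide acetylated at Lys14 serves as ligand at 50 nM, with BAZ2B at 50 nM in PBS pH 7.4 containing 0.01% Tween-20. Donor and acceptor beads are 10 ug/mL final.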
Sfp inh – Sfp phosphopantetheinyl transferase inhibition. Q9F4F7. Potency, µM, without a hit: largest response in the series, negative = inhibition, actives largely listed as inhibitors. 310,000 compounds, 3.5% hits. Biochemical Sfp PPTase activity, qHTS;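 also: the enzyme is Sfp with the accession as filed and its product quenches rhodamine fluorescence; 0% = enzyme reaction without inhibitor and -100% = no enzyme wells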
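Sfp 15 nM + cpd, 15 min RT; start w/ rhodamine-CoA 5 uM, BHQ-2-YbbR 12.5 uM (final); 50 mM Hepes pH 7.6, 10 mM MgCl2, 0.01% NP-40, 0.01% BSA; read 525/598 nm at 0 and 30 min.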
G9a block – inhibitors of human histone lysine methyltransferase G9a | G9a H3K9 monomethylation, AlphaScreen, 2 h | Q96KQ7 | Potency, µM (titrated, usually from 102 µM), for the others: top-dose activity, negative = inhibition, hits mostly inhibitors | AID 504332 | 350,000 compounds, 8.8% hits; also: % is scaled to controls: 0 for no effect and ±100 for the full control effect; nearly all actives have a fitted effect of over 75% in size
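AlphaScreen detection with an anti-monomethyl H3K9 antibody quantified product after a 2 h room-temperature reaction containing 500 nM biotinylated H3K9 peptide, 20 µM SAM and 20 nM enzyme, which had been preincubated 15 min with compound.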
HP1b binding inh – inhibitors of HP1-beta chromodomain binding to methylated histone tails. AlphaScreen HP1-beta / biotin-H3K9me3 peptide binding. Potency, µM (highest dose often 114 µM), for the others: at the top dose activity change, negative = inhibition, usual class: inhibitors. 390,000 compounds, 0.56% hits. P83916; also: nearly all actives have a fitted effect of over 70% in size
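AlphaScreen: HP1-beta (50 nM) preformed 30 min with biotin-H3(1-18)K9me3 peptide (50 nM) in PBS pH 7.4, 0.01% Tween-20. Compound added for 30 min at RT, then streptavidin donor/nickel chelate acceptor beads (10 ug/mL) for 30 min.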
* marks the source's active call; other numbers are inactive results; ? = inconclusive; · = no result given; [ ] = remark or other dose. Only some compounds are listed: those with a hit (about 12% of all), similar ones and a draw of the others. Calls follow the shape of the dose curve; as a rule, active = well fitted curve in the direction sought with a large enough effect; inconclusive = small, poorly fitted or top-dose-only effect, or another doubt; inactive = no such curve, though single readings can be large; an effect the other way counts as inactive or inconclusive. Potency is read from the fitted curve at half-maximal effect.

SMILES | JMJD2A Tudor | L3MBTL1 block | BAZ2B block | Sfp inh | G9a block | HP1b binding inh
Cc1ccc(C)n1-c1c(C(=O)NCCCN2CCN(c3ccc(F)cc3)CC2)sc2ncccc12 | 50.1µM* | · | ? | · | -44.8%[59 µM] | -2.9%[57 µM]
Clc1ccc(-c2cn3cc(Cl)ccc3n2)cc1 | -7.7% | · | -0.7% | 9.5% | 6.8% | 27.6%
C=CCc1ccccc1OCC(O)CNC (stereo not given) | -14.2% | 0.2% | 1.3% | 22.4% | 50.1µM* | 28.8%
CCc1ccccc1Nc1cc(C(=O)NCCc2ccccc2)c2ccccc2n1 | -0.3% | · | · | · | 30.7%[59 µM] | 72.9%
COc1ccccc1CNC(=O)Cn1c(-c2cccs2)cc2cc(F)ccc21 | 6.3% | · | 0.3% | · | -3.2%[59 µM] | 45.3%
CCC1CN(C(=O)N2CCC(C(=O)NCCc3ccc(C)cc3)CC2)c2ccccc2O1 (stereo not given) | -13.2% | · | -11.1% | · | 4.8%[59 µM] | 11.5%
CCOCCCNC(=O)CNC(=S)N(Cc1ccc(C)cc1)Cc1ccco1 | -23.2% | · | -38.4% | 39.8µM* | 10µM* | -13.3%
CC1CCCCN1S(=O)(=O)c1ccc(C(=O)N(CCCN(C)C)c2nc3ccc(Br)cc3s2)cc1 (stereo not given) | 44.7µM* | · | ? | 50.1µM* | · | -17.1%
CC(=O)O[C@H](C(=O)O[C@@H]1C[C@@H](CCC[C@H]2O[C@H](C(=O)OC(C)C)CC[C@@H]2C)O[C@@H](CC#N)C1)c1ccccc1 | · | · | · | -3.1% | · | ·
CC1CC(C)CN(CCOc2ccccc2-c2ccccc2)C1 (stereo not given) | 12.6µM* | -7.6% | -36.2% | -12.2% | ? | -26.8%
COc1ccc(NC(=O)CC2C(=O)N(c3ccccc3)C(=O)N2Cc2cccnc2)cc1 (stereo not given) | 14.5% | · | 0.2% | · | ? | 44.9%
COc1ccc(-c2nc3c(c4c2CC(C)OC4)CN(CCC(C)C)CC3)cc1 (stereo not given) | · | · | · | 12.3% | · | ·
O=c1ccn(C2OC(COP(=O)(O)OC3C(CO)OC(n4ccc(=O)[nH]c4=O)C3O)C(O)C2O)c(=O)[nH]1 (stereo not given) | · | · | · | 5.9% | -4.7%[12.7 µM] | ·
Cc1sc2nc(SCc3nc(-c4ccccc4)no3)n(-c3ccccc3)c(=O)c2c1C | 11.6% | -18.7% | 1.0% | -5.8% | 3.16µM* | 20.8%
Cc1ccccc1NC(=S)Nc1ccc2[nH]c(=O)[nH]c2c1 | -16.2% | 3.9% | -9.7% | -28.2% | 50.1µM* | -4.3%
COC(=O)c1cc2oc(C)cc2n1CC(=O)Nc1ccc(OC)c(OC)c1 | -20.4% | · | ? | · | -45.7%[59 µM] | 7.9%
COc1ccc(Nc2nc(-c3cccc(OC)c3O)nc3ccccc23)cc1 | ? | · | 39.8µM* | -17.5% | 50.1µM* | -16.2%
CC(C)Oc1ccc(CNC(=O)Cn2ncn3nc(-c4cccs4)cc3c2=O)cc1 | -4.6% | · | -20.8% | · | -44.0%[59 µM] | 21.6%
O=[N+]([O-])c1ccc(S(=O)(=O)N2CCn3cccc3C2c2ccc(Br)cc2)cc1 (stereo not given) | ? | · | ? | · | 7.94µM* | -18.2%
O=S(=O)(Nc1nc2ccccc2nc1N1CCN(CCO)CC1)c1cc(F)ccc1F | -5.4% | 27.3% | 18.2% | · | 7.08µM* | 43.0%
CCNS(=O)(=O)c1ccc(NC(=O)Cc2ccc(F)cc2)cc1 | -4.3% | 6.9% | 1.3% | 15.2% | 10.0%[12.7 µM] | 37.7%
Cc1ccc2cc3cc(C(=O)NCCCN4CCCC4)oc3nc2c1 | ? | · | -15.8% | 18.3% | 79.4µM* | 22.4%
COC(=O)C/C=C\[C@@H](C)[C@@H](/C=N\O[C@@H](C)c1cc(-c2c(C)cc(C)cc2C)no1)OC | · | · | · | -2.9% | · | ·
CCc1ccc2nc(N(CCCN(C)C)C(=O)c3ccc(S(=O)(=O)N4CCCc5ccccc54)cc3)sc2c1 | 44.7µM* | · | ? | 35.5µM* | 39.8µM* | ?
COc1cccc2sc(N(C)c3ccccc3)nc12 | -2.9% | · | -0.4% | 70.8µM* | -37.5% | 29.5%
SMILES | JMJD2A Tudor | L3MBTL1 block | BAZ2B block | Sfp inh | G9a block | HP1b binding inh
Cc1ccc(CSc2cn(CC(=O)N3CCCCCC3)c3ccccc23)cc1 | -8.8% | · | -15.0% | · | -41.9%[59 µM] | 23.2%
O=C(c1cccc(Cl)c1)N(Cc1ccco1)Cc1ccccc1Cl | 12.5% | · | 59.6% | · | 30.7%[59 µM] | 42.1%
Cc1cccc(NC(=O)C2CCN(S(=O)(=O)c3ccc4c(c3)CCCN4C(=O)C3CCC3)CC2)c1 | -21.6% | · | 6.7% | · | 17.5%[59 µM] | 9.0%[57 µM]
COc1ccccc1NS(=O)(=O)c1cc(NC(=O)Nc2ccc(Cl)cc2Cl)ccc1N1CCCCC1 | -32.5% | -2.1% | -6.4% | -9.3% | 3.55µM* | ?
CCc1ccc(NC(=O)c2ccc(F)c(S(=O)(=O)NCCc3ccc(OC)c(OC)c3)c2)cc1 | -21.1% | · | -18.8% | · | 1.9%[59 µM] | 11.8%
CCN(CC)c1ccc(NC(=O)c2c(C)noc2C)cc1 | -26.5% | · | ? | -4.0% | 28.2µM* | 15.4%
CCn1c2ccccc2c2nnc(SCc3ccc(C(=O)OC)o3)nc21 | -21.5% | -26.4% | -26.2% | 31.6µM* | ? | 25.8%
CCOc1ccccc1NC(=O)C(=O)/C=C(\O)c1cc(OC)ccc1OC | 20µM* | · | 8.5% | -14.3% | ? | -15.2%
O=C(CN1C(=O)S/C(=C\c2ccc(Cl)cc2)C1=O)NC1C=CS(=O)(=O)C1 (stereo not given) | 20µM* | · | -13.2%[57.1 µM] | -4.2% | 10.2% | -0.2%
CC(C)(C)C(=O)Nc1cc(-c2cccc(Br)c2)nn1-c1ccccc1 | 10.7% | · | 17.3% | · | 6.2%[59 µM] | 36.9%[57 µM]
CCOC(=O)N1CCN(CC(=O)c2c[nH]c3ccc(F)cc23)CC1 | · | · | 4.0% | 0.4% | 50.1µM* | ·
CCN(CC)S(=O)(=O)c1ccc2c(c1)nc(SCn1nnc3ccccc3c1=O)n2CC | -10.8% | · | 12.5% | 2.8% | 44.7µM* | 18.0%
O=S(=O)(Nc1ccc(S(=O)(=O)Nc2ccccc2)cc1)c1ccccc1 | -20.6% | 6.1% | 2.3% | -4.7% | -28.0% | 13.6%
Cc1cccc(Nc2nc(C#N)nc(NC3CCCC3)n2)c1 | 2.7% | · | · | · | · | ·
CCOc1ccccc1N=Cc1c(O)c2ccccc2oc1=O | -17.6% | -5.5%[2.29 µM] | -1.0% | 14.4% | -4.5%[0.501 µM] | 19.6%
Cn1cnnc1SCC(=O)N1N=C2/C(=C/c3ccco3)CCCC2C1c1ccco1 (stereo not given) | -24.0% | -18.4% | 56.2µM* | 11.0% | · | 8.5%
CCc1ccc(-n2nc3cc(C)c(NC(=O)c4cc(OC)cc(OC)c4)cc3n2)cc1 | -30.6% | · | ? | · | 5.62µM* | 6.1%
Cc1ccccc1NC(=S)N(CCc1c(C)[nH]c2ccc(F)cc12)Cc1cccnc1 | ? | · | · | 7.6% | 56.2µM* | -7.4%
Cc1ccc2[nH]c3c(c2c1)CN(C(=O)CN1CCN(C(=O)c2ccco2)CC1)CC3 | · | -9.3% | -19.2% | 6.8% | ? | ·
